# Assay results reported in ChEMBL document CHEMBL1961873, “Compounds: GSK PKIS; Assays: Nanosyn kinase panel” (2012).
# Tests used:
# [1] = biological target: High affinity nerve growth factor receptor (Homo sapiens) (UniProt P04629); settings: at 1 µM;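 also: each value is the mean percent inhibition of TRKA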
# [2] = biological target: BDNF/NT-3 growth factors receptor (Homo sapiens) (UniProt Q16620); settings: at 0.1 µM
# [3] = biological target: BDNF/NT-3 growth factors receptor (Homo sapiens) (UniProt Q16620); settings: at 1 µM
# [4] = biological target: NT-3 growth factor receptor (Homo sapiens) (UniProt Q16288); settings: at 0.1 µM
# [5] = biological target: NT-3 growth factor receptor (Homo sapiens) (UniProt Q16288); settings: at 1 µM
# [6] = biological target: T1, Tyrosine-protein kinase TXK (Homo sapiens) (UniProt P42681); settings: at 0.1 µM
# T1 sequence (whole entry): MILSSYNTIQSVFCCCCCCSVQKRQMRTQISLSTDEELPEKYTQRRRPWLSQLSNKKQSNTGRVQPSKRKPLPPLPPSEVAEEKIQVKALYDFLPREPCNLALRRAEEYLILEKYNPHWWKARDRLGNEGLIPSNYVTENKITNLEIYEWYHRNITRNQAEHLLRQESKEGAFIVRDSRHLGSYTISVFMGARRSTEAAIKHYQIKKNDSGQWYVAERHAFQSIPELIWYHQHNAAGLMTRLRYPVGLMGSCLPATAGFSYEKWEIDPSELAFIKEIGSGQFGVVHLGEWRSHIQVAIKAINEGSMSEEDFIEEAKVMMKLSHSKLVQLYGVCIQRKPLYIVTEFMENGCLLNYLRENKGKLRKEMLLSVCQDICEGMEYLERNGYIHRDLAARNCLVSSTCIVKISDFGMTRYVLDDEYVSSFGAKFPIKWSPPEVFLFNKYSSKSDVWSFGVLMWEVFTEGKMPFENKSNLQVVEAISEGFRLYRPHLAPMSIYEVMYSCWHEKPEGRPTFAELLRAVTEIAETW
# [7] = biological target: T1, Tyrosine-protein kinase TXK (Homo sapiens); settings: at 1 µM
# [8] = biological target: Non-receptor tyrosine-protein kinase TYK2 (Homo sapiens) (UniProt P29597); settings: at 0.1 µM;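 also: each value is a mean of the inhibition readings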
# Non-receptor tyrosine-protein kinase TYK2 (Homo sapiens), sequence (P29597 whole entry): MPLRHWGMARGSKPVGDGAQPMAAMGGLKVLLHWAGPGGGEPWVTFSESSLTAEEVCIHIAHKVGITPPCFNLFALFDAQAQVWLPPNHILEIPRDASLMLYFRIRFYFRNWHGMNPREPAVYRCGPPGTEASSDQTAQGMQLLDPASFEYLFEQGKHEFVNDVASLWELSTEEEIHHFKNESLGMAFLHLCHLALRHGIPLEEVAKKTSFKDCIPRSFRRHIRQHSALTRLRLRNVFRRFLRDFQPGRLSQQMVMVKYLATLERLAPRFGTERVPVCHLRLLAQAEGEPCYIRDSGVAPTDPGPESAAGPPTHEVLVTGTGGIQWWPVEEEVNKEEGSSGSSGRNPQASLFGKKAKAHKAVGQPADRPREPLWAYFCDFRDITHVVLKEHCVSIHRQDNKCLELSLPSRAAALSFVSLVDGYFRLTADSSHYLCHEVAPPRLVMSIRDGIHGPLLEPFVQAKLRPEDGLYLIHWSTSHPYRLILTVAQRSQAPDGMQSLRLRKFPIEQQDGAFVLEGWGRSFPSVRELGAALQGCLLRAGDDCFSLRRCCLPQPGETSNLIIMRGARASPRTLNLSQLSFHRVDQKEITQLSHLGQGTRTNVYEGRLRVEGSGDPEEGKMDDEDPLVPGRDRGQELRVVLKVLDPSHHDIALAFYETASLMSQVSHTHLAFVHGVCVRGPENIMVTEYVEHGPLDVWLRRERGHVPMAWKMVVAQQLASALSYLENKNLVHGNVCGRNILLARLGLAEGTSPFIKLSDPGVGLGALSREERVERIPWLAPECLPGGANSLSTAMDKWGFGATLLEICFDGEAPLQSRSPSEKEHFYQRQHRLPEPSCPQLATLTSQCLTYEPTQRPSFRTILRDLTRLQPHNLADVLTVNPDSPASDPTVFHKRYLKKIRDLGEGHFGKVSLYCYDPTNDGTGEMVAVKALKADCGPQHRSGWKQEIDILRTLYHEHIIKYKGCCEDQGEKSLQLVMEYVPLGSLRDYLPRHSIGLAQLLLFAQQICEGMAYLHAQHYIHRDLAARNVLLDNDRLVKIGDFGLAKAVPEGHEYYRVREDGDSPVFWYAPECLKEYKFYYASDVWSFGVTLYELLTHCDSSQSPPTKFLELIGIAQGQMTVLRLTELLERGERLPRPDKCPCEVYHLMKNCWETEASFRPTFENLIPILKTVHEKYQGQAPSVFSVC
# [9] = biological target: T2, Dual specificity protein kinase TTK (Homo sapiens) (UniProt P33981); settings: at 1 µM;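 also: reported figures are mean TTK inhibition at 1 µM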
# T2 sequence (whole entry): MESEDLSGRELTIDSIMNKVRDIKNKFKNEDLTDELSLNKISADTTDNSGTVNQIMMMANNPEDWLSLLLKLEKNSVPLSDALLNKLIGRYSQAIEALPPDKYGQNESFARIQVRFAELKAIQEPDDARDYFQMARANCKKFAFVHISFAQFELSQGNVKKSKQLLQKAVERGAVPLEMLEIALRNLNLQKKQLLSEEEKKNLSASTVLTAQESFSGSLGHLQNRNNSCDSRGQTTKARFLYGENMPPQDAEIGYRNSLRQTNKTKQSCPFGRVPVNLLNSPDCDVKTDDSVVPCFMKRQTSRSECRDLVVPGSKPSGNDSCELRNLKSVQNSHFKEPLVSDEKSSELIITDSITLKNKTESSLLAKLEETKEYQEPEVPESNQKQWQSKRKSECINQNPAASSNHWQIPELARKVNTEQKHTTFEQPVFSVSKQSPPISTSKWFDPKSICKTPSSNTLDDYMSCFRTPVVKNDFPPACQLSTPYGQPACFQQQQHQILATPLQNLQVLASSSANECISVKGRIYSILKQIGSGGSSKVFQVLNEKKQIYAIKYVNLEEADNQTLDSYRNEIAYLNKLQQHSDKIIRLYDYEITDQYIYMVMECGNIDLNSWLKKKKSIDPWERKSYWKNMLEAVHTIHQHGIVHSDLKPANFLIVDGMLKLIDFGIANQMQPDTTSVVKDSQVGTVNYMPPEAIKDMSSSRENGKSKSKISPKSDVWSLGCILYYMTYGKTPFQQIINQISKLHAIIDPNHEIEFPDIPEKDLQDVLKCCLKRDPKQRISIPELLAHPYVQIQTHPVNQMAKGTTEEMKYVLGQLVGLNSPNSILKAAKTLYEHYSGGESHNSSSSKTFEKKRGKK
# [10] = biological target: T3, Aurora kinase A (Homo sapiens) (UniProt O14965); settings: at 0.1 µM
# T3 sequence (whole entry): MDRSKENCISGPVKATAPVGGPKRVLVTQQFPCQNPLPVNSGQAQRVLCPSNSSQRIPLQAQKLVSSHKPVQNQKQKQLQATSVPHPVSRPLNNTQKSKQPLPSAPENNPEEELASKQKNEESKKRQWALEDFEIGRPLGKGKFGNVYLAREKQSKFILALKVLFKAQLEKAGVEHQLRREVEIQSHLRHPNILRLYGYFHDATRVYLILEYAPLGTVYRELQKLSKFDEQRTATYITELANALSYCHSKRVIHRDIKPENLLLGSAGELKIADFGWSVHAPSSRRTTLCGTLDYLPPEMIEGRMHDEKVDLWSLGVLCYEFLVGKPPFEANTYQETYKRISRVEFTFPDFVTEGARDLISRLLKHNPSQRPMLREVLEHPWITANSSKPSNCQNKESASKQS
# [11] = biological target: T3, Aurora kinase A (Homo sapiens); settings: at 1 µM
# [12] = biological target: Aurora kinase B (Homo sapiens) (UniProt Q96GD4); settings: at 0.1 µM
# Aurora kinase B (Homo sapiens), sequence (Q96GD4 whole entry): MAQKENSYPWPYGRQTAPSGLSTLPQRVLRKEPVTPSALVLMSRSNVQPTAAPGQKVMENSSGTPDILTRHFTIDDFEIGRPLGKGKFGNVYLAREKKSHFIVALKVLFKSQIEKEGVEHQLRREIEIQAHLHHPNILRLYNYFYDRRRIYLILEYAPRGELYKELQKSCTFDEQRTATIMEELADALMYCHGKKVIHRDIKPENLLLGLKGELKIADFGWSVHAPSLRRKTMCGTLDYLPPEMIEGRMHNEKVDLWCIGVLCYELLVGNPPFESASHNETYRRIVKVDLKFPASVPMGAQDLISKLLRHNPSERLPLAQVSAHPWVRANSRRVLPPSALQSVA
# [13] = biological target: Aurora kinase B (Homo sapiens) (UniProt Q96GD4); settings: at 1 µM
# [14] = biological target: T4, Aurora kinase C (Homo sapiens) (UniProt Q9UQB9); settings: at 0.1 µM
# T4 sequence (whole entry): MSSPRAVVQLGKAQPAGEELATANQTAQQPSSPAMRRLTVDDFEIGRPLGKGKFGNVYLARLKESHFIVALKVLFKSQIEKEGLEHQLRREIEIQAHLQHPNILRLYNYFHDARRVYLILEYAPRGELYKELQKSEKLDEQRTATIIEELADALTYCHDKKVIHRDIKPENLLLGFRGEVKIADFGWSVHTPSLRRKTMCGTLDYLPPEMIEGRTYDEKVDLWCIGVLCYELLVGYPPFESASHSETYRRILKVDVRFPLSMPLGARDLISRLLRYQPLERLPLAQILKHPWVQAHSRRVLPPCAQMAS
# [15] = biological target: T4, Aurora kinase C (Homo sapiens); settings: at 1 µM
# [16] = biological target: Serine/threonine-protein kinase 10 (Homo sapiens) (UniProt O94804); settings: at 0.1 µM
# [17] = biological target: Serine/threonine-protein kinase 10 (Homo sapiens) (UniProt O94804); settings: at 1 µM
# [18] = biological target: T5, Mitogen-activated protein kinase kinase kinase kinase 2 (Homo sapiens) (UniProt Q12851); settings: at 0.1 µM
# T5 sequence (whole entry): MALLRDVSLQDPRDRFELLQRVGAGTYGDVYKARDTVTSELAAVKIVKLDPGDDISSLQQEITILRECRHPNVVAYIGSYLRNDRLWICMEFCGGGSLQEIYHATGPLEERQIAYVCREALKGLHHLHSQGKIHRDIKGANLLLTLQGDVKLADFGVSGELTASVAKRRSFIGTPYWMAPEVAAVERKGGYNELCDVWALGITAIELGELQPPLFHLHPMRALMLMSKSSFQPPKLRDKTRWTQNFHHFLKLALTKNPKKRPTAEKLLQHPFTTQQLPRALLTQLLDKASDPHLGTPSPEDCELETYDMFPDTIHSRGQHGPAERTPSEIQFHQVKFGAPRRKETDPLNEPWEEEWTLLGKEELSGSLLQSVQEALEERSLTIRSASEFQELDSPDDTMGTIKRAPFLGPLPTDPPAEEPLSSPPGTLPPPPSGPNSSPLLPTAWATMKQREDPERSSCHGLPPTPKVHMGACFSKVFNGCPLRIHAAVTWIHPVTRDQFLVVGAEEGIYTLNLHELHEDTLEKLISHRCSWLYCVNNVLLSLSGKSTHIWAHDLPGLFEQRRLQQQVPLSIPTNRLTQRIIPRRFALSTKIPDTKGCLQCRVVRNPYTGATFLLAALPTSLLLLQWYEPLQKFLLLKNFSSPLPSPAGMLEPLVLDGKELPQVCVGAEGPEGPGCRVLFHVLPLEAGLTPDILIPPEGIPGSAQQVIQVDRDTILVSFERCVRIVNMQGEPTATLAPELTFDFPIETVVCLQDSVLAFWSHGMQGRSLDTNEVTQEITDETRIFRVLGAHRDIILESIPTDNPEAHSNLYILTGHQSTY
# [19] = biological target: T5, Mitogen-activated protein kinase kinase kinase kinase 2 (Homo sapiens); settings: at 1 µM
# [20] = biological target: Mitogen-activated protein kinase kinase kinase kinase 4 (Homo sapiens) (UniProt O95819); settings: at 0.1 µM
# Mitogen-activated protein kinase kinase kinase kinase 4 (Homo sapiens), sequence (O95819 2-1239 limits assumed): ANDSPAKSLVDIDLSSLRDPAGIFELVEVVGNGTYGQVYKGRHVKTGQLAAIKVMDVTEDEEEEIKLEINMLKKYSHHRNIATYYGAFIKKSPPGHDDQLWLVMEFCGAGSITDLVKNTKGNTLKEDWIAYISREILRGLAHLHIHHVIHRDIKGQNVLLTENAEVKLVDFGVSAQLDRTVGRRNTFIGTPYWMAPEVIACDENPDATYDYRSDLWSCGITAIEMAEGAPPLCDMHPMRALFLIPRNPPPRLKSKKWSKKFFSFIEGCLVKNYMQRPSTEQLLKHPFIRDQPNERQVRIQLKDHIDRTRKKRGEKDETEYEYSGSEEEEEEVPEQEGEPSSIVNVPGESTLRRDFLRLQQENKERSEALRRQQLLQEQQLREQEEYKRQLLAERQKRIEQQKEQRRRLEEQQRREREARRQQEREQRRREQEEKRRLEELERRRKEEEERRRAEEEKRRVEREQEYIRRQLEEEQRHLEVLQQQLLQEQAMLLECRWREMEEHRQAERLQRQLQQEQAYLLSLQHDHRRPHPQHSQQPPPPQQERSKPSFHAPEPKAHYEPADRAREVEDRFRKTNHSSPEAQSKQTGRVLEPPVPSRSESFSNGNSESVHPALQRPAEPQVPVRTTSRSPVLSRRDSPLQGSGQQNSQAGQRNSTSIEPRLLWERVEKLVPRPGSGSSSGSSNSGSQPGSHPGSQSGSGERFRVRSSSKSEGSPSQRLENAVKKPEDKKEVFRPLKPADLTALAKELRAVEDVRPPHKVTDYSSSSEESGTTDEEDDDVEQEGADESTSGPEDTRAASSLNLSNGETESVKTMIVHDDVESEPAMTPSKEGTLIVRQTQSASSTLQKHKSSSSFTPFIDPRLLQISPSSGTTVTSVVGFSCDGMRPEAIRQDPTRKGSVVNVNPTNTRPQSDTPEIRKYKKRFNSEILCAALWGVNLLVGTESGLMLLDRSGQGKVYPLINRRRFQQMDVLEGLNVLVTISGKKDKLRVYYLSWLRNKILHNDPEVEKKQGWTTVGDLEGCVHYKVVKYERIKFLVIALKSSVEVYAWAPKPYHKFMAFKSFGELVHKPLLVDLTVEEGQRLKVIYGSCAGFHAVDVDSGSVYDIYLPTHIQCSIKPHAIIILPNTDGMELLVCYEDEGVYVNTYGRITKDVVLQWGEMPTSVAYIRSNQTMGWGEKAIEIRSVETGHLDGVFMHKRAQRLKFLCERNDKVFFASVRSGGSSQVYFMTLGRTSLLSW
# BDNF/NT-3 growth factors receptor (Homo sapiens), sequence (Q16620 32-822 limits assumed): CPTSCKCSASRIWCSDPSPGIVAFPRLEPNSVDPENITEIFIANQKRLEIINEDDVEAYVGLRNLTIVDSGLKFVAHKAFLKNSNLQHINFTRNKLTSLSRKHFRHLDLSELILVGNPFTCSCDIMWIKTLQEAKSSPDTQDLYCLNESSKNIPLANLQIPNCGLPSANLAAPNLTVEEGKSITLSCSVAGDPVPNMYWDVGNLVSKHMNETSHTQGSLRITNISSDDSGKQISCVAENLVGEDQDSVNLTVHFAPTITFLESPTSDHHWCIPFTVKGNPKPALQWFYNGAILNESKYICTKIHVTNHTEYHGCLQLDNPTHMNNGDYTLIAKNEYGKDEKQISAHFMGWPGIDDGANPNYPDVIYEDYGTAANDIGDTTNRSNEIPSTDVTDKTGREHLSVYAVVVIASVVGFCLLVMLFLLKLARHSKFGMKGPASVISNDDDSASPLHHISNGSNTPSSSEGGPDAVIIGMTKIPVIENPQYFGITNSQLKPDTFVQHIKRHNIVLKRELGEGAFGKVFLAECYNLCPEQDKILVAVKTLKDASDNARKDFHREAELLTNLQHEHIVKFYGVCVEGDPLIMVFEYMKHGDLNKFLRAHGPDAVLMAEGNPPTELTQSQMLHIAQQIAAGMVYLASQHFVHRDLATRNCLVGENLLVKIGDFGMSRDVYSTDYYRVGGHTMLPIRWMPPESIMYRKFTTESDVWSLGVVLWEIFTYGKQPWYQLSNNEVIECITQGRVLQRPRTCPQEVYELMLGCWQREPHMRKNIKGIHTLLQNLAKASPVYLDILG
# High affinity nerve growth factor receptor (Homo sapiens), sequence (P04629 33-796 limits assumed): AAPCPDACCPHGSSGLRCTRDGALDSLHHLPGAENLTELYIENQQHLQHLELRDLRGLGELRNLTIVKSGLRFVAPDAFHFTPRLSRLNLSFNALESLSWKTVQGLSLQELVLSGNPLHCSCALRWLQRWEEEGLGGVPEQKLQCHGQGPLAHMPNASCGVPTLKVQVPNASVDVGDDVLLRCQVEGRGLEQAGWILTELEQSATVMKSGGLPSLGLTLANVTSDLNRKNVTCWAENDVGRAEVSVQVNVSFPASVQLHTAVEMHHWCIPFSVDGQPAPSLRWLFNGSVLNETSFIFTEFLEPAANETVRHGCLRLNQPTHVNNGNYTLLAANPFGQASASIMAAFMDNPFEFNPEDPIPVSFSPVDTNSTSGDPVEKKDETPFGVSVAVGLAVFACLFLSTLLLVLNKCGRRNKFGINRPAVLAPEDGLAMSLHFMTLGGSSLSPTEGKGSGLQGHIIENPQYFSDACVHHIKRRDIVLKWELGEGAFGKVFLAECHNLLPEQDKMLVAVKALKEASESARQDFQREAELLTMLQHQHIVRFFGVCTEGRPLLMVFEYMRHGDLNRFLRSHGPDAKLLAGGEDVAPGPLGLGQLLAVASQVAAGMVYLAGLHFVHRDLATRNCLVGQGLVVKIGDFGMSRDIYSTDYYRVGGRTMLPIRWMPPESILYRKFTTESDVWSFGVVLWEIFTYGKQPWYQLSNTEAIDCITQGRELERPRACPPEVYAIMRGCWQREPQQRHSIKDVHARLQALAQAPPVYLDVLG
SMILES,inhibition [1] [%],inhibition [2] [%],inhibition [3] [%],inhibition [4] [%],inhibition [5] [%],inhibition [6] [%],inhibition [7] [%],inhibition [8] [%],inhibition [9] [%],inhibition [10] [%],inhibition [11] [%],inhibition [12] [%],inhibition [13] [%],inhibition [14] [%],inhibition [15] [%],inhibition [16] [%],inhibition [17] [%],inhibition [18] [%],inhibition [19] [%],inhibition [20] [%]
Cc1ccc(C(=O)NC2CCC2)cc1-c1ccc(C(=O)NCC2CC2)cc1,3.19,1.02,1.56,2.08,1.92,2.58,3.4,-0.8,9.27,2.11,7.83,0.48,5.72,0.47,7.37,2.19,6.8,0.91,0.04,3.19
COc1ccc(C2=C(N3CCc4ccccc43)C(=O)NC2=O)cc1,3.66,3.2,2.97,3.23,3.14,3.28,4.15,-3.26,5.34,1.27,12.5,0.57,5.83,1.68,-3.65,4.19,10.4,0.85,4.95,6.97
c1ccc(-c2n[nH]cc2-c2ccnc(-c3ccc(OCCN4CCOCC4)cc3)c2)nc1,-0.7,0.05,0.41,1.29,3.05,5.88,6.57,4.24,0.86,0.43,7.41,7.03,11.9,5.43,18.2,3.53,6.24,6.4,7.48,28.6
COc1ccc2ncn(-c3cc(O[C@H](C)c4ccccc4Cl)c(C(N)=O)s3)c2c1,4.03,3.84,9.91,4.36,11,-5.63,-1.33,-5.25,9.02,-1.27,0.29,-0.75,1.24,-3.77,1.77,20.3,59.1,1.91,11,4.38
O=C1Nc2ccc(I)cc2C1=Cc1cc(Br)c(O)c(Br)c1,7.89,2.53,5.74,1.67,6.01,7.46,6.98,-1.21,13.3,3.6,9.69,1.83,3.08,0.09,4.11,4.81,7.92,0.93,3.6,31.7
COc1cc2ncn(-c3cc(OCCc4ccccc4)c(C(N)=O)s3)c2cc1OC,3.49,1.14,8.57,2.85,14.7,2.33,3.1,-3.55,6.73,2.54,8.4,3.16,7.8,1.23,8.14,25,66.7,1.21,7.11,5.29
NS(=O)(=O)c1ccc(N/N=C2\C(=O)Nc3ccc(-c4cnco4)cc32)cc1,36.1,9.38,46.4,13.3,51.9,-3.23,0.12,-0.2,52.8,1.82,33.1,-2.59,1.73,-3.12,11.5,2.55,8.33,1.49,4.85,65.1
C[C@@H](Oc1cc(-n2cnc3ccc(OC4CCN(C)CC4)cc32)sc1C(N)=O)c1ccccc1Cl,8.12,3.68,7.84,2.56,9.09,3.26,19,-3.41,8.91,-0.97,-0.02,-0.58,1.75,-3.34,-1.29,50.1,81.4,2.18,18.4,3.22
Cc1nnc(-c2ccc(C)c(-c3ccc(C(=O)NCc4ccc(Cl)cc4)cc3)c2)o1,3.12,3.47,1.5,2.79,1.36,-0.45,-1.48,-6.26,-0.17,-1.43,-4.05,-0.69,-2.09,-2.03,-9.49,2.71,6.75,1.46,1.6,5.65
Fc1ccc(-c2ncn(CCCN3CCOCC3)c2-c2ccncc2)cc1,-2.74,-0.51,-1.43,-0.42,-2.77,1.42,2,1.6,5.54,-0.48,3.87,0.52,5.52,-0.04,10.1,1.1,3.83,2.31,1.14,2.27
Fc1ccc(-c2ncn(C3CCNCC3)c2-c2ccnc(Oc3ccc4c(c3)OCO4)n2)cc1,4.38,5.44,5.76,4.02,7.26,0.33,3.68,-2.53,9.25,4.04,2.71,5.39,7.86,7.07,11.4,8.13,7.17,1.35,9.73,2.42
O=C(NCC1CC1)c1ccc(-c2cccc(C(=O)NC3CC3)c2)cc1,0.79,0.56,-1.04,2.02,-1.15,2.43,5.31,-2.99,3.09,1.42,6.45,2.04,5.76,0.57,11.8,3.1,-0.77,1.43,2.37,2.9
O=C(Nc1n[nH]c2nc(-c3ccco3)ccc12)C1CC1,3.29,0.95,2.36,1.6,5.42,2.21,2.84,-1.75,-0.72,2.22,11.4,1.7,8.39,1.88,7.39,4.1,9.62,0.49,4.84,4.17
